Assay results from PubChem BioAssay (EPA / NIEHS).
Records with an inconclusive call do not appear. The source made the active and inactive calls. Rule for the calls: active = hit-call score of the fitted dose curve at least 0.9, where 1 is the maximum; inconclusive = response in the unintended direction; inactive = score below 0.9. Where a SMILES comes first, the peptide text is derived from it. Bridges are numbered along the chain shown (N, C = ends).

Test system: not listed separately
Test: TOX21_p53_BLA_p4_viability: Viability Assessment in the Tox21 HCT-116 p53 Agonism Beta-lactamase Assay, Phase 4 (AID 2283597);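 note: hits lower the luminescence signal meaning cytotoxicity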
Method in brief: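 We seeded HCT116 p53 reporter cells at 4000/well and waited 5 h. We then added compounds in DMSO at a 217-fold dilution and incubated for 16 h. Viability was read as CellTiter-Glo luminescence after 30 min at RT.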

SMILES | outcome | AC50
Cc1ccc(C(C)(C)c2ccc(C)cc2)cc1 | inactive | 
CCCCNC(=O)NCCCC | inactive | 
N[C@@H](CSCCCO)C(=O)O | inactive | 
CN(C)C(=O)Oc1ccc[n+](C)c1 | inactive | 
CCCCOc1ccc(OCCCN2CCOCC2)cc1 | inactive | 
C=C1C(=O)O[C@H]2[C@H]1CC/C(C)=C/CC[C@@]1(C)O[C@@H]21 |  | 36.9 µM (active)
N[C@H]1CN(c2c(F)cc3c(=O)c(C(=O)O)cn(C4C[C@H]4F)c3c2Cl)CC12CC2 (stereo partly drawn) | inactive | 
CC(C(=O)O)c1ccc2c(c1)Cc1cccnc1O2 (stereo not drawn) | inactive | 
O=C(O)c1ccc(NC(=O)[C@H](Cc2ccc(O)cc2)NC(=O)c2ccccc2)cc1 | inactive | 
O=C(Cn1c(=O)sc2ccc(Cl)cc21)N1CCN(CCO)CC1 | inactive | 
CN[C@@H]1[C@@H](O)[C@@H](O[C@@H]2[C@@H](O)[C@H](O[C@H]3O[C@H](CN)[C@@H](O)[C@H](O)[C@H]3O)[C@@H](N)C[C@H]2NC(=O)C(O)CN)OC[C@]1(C)O (stereo partly drawn) | inactive | 
O[C@@H]1CO[C@H]2[C@@H]1OC[C@@H]2O | inactive | 
Cc1ccc(N)nc1 | inactive | 
O=C(/C=C/c1ccc(O)c(O)c1)O[C@@H](C(=O)O)[C@@H](OC(=O)/C=C/c1ccc(O)c(O)c1)C(=O)O | inactive | 
COc1cc2c(cc1OC)C(C(C(=O)N(CCc1ccc(OC)c(OC)c1OC)CCc1ccc(OC)c(OC)c1OC)c1ccccc1)=NCC2 (stereo not drawn) | inactive | 
Oc1ccc(CCNCCCCCCNCCc2ccccc2)cc1O | inactive | 
O=C(O)c1cc(C(=O)O)cc(C(=O)O)c1 | inactive | 
CCOC(=O)[C@H](CCc1ccccc1)N[C@@H](C)C(=O)N1Cc2cc(OC)c(OC)cc2C[C@H]1C(=O)O | inactive | 
CC(C)(O)CCC(C)(C)O | inactive | 
CC1CCCCN1CCCOC(=O)c1ccccc1 (stereo not drawn) | inactive | 
CN1CCCC(CC2c3ccccc3Sc3ccccc32)C1 (stereo not drawn) | inactive | 
CCCCCCCCCCCCCCCC(=O)O[C@@H]1CC(C)=C(/C=C/C(C)=C/C=C/C(C)=C/C=C/C=C(C)/C=C/C=C(C)/C=C/C2=C(C)C[C@@H](OC(=O)CCCCCCCCCCCCCCC)CC2(C)C)C(C)(C)C1 | inactive | 
CC1(C)OC[C@@H](COC(=O)CCc2ccc(OC[C@@H](O)CNCCNC(=O)N3CCOCC3)cc2)O1 | inactive | 
CC(=O)CC(=O)Nc1ccc(S(=O)(=O)O)cc1 | inactive | 

Target: Cellular tumor antigen p53 (Homo sapiens) (UniProt P04637)
Test: TOX21_p53_BLA_p5_ratio: Tox21 HCT-116 p53 Agonism Beta-lactamase Assay, Ratio, Phase 5 (AID 2283599)
Method in brief: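 HCT-116 cells carrying a p53-inducible beta-lactamase reporter were seeded at 4000 cells/well and dosed after 5 h with compound in DMSO (217-fold dilution). After 16 h at 37C, CCF4-AM substrate was added for 2 h, and the 460/530 nm emission ratio was scored as gain-of-signal versus DMSO.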

Chain of Cellular tumor antigen p53 (Homo sapiens) (P04637 whole entry, looked up): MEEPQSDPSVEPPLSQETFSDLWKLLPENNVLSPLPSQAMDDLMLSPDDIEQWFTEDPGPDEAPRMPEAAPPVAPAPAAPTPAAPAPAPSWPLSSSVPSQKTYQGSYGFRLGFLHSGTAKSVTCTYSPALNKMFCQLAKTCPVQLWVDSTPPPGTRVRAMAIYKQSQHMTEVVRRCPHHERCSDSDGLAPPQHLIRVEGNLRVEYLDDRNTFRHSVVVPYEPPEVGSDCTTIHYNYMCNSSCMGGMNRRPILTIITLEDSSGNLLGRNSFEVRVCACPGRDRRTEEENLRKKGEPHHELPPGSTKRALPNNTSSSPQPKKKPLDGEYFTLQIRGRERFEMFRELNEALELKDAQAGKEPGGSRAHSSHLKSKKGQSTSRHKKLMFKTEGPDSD

SMILES | outcome
CCCCNC(=O)NCCCC | inactive
N[C@@H](CSCCCO)C(=O)O | inactive
CCNS(=O)(=O)c1ccc(C)cc1 | inactive
CN(C)C(=O)Oc1ccc[n+](C)c1 | inactive
CC(C(=O)O)c1ccc2c(c1)Cc1cccnc1O2 (stereo not drawn) | inactive
CC1=C(/C=C/C(C)=C/C=C/C(C)=C/C=C/C=C(C)/C=C/C=C(C)/C=C/C2=C(C)C(=O)CCC2(C)C)C(C)(C)CCC1=O | inactive
COC(=O)c1cc(C(=O)OC)cc(S(=O)(=O)O)c1 | inactive
Cc1ccc(N)nc1 | inactive
C[C@H]1O[C@H](O[C@H]2[C@H](O)[C@@H](O)[C@@H](O[C@H]3[C@H](O)[C@@H](O)[C@H](O)O[C@@H]3CO)O[C@@H]2CO)[C@H](O)[C@@H](O)[C@@H]1N[C@H]1C=C(CO)[C@@H](O)[C@H](O)[C@H]1O | inactive
NCCCC[C@H](NC(=O)[C@@H]1CCCN1C(=O)[C@@H]1CSSC[C@H](NC(=O)CNC(=O)CNC(=O)CN)C(=O)N[C@@H](Cc2ccc(O)cc2)C(=O)N[C@@H](Cc2ccccc2)C(=O)N[C@@H](CCC(N)=O)C(=O)N[C@@H](CC(N)=O)C(=O)N1)C(=O)NCC(N)=O (H-GGGCYFQNCPKG-NH2; disulfide 4-9) | inactive
BrC(Br)C(Br)Br | inactive
O=C(/C=C/c1ccc(O)c(O)c1)O[C@@H](C(=O)O)[C@@H](OC(=O)/C=C/c1ccc(O)c(O)c1)C(=O)O | inactive
COc1cc2c(cc1OC)C(C(C(=O)N(CCc1ccc(OC)c(OC)c1OC)CCc1ccc(OC)c(OC)c1OC)c1ccccc1)=NCC2 (stereo not drawn) | inactive
NCCCC(O)(P(=O)(O)O)P(=O)(O)O | inactive
Cc1ccccc1C(=O)Nc1ccc(C(=O)N2CCCC(O)c3cc(Cl)ccc32)c(C)c1 (stereo not drawn) | inactive
O=C(O)c1cc(C(=O)O)cc(C(=O)O)c1 | inactive
CC(C)(O)CCC(C)(C)O | inactive
O=S(=O)(O)c1cccc(S(=O)(=O)O)c1 | inactive
CC1(C)OC[C@@H](COC(=O)CCc2ccc(OC[C@@H](O)CNCCNC(=O)N3CCOCC3)cc2)O1 | inactive
CC(=O)c1ccc(C(C)=O)cc1 | inactive
CC#N | inactive
Cc1ccc(S(=O)(=O)NC(=O)NC2CCCC2)cc1 | inactive
O=c1oc2c(O)c(O)cc3c(=O)oc4c(O)c(O)cc1c4c23 | inactive
CO[C@H]1O[C@@H]2O[C@@]3(C)CC[C@H]4[C@H](C)CC[C@@H]([C@H]1C)[C@@]24OO3 | inactive

Test system: not listed separately
Test: TOX21_p53_BLA_p5_viability: Viability Assessment in the Tox21 HCT-116 p53 Agonism Beta-lactamase Assay, Phase 5 (AID 2283600)
Method in brief: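 Compounds, pinned from DMSO at 217-fold dilution, were left on the cells for 16 h. The viability endpoint was ATP content measured by CellTiter-Glo luminescence, where falling signal reflects cytotoxicity.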

SMILES | outcome
CCCCNC(=O)NCCCC | inactive
N[C@@H](CSCCCO)C(=O)O | inactive
CCNS(=O)(=O)c1ccc(C)cc1 | inactive
CN(C)C(=O)Oc1ccc[n+](C)c1 | inactive
CCCCOc1ccc(OCCCN2CCOCC2)cc1 | inactive
C=C1C(=O)O[C@H]2[C@H]1CC/C(C)=C/CC[C@@]1(C)O[C@@H]21 | inactive
N[C@H]1CN(c2c(F)cc3c(=O)c(C(=O)O)cn(C4C[C@H]4F)c3c2Cl)CC12CC2 (stereo partly drawn) | inactive
CC(C(=O)O)c1ccc2c(c1)Cc1cccnc1O2 (stereo not drawn) | inactive
O=C(O)c1ccc(NC(=O)[C@H](Cc2ccc(O)cc2)NC(=O)c2ccccc2)cc1 | inactive
O=C(Cn1c(=O)sc2ccc(Cl)cc21)N1CCN(CCO)CC1 | inactive
CC1=C(/C=C/C(C)=C/C=C/C(C)=C/C=C/C=C(C)/C=C/C=C(C)/C=C/C2=C(C)C(=O)CCC2(C)C)C(C)(C)CCC1=O | inactive
O[C@@H]1CO[C@H]2[C@@H]1OC[C@@H]2O | inactive
COC(=O)c1cc(C(=O)OC)cc(S(=O)(=O)O)c1 | inactive
C[C@H]1O[C@H](O[C@H]2[C@H](O)[C@@H](O)[C@@H](O[C@H]3[C@H](O)[C@@H](O)[C@H](O)O[C@@H]3CO)O[C@@H]2CO)[C@H](O)[C@@H](O)[C@@H]1N[C@H]1C=C(CO)[C@@H](O)[C@H](O)[C@H]1O | inactive
NCCCC[C@H](NC(=O)[C@@H]1CCCN1C(=O)[C@@H]1CSSC[C@H](NC(=O)CNC(=O)CNC(=O)CN)C(=O)N[C@@H](Cc2ccc(O)cc2)C(=O)N[C@@H](Cc2ccccc2)C(=O)N[C@@H](CCC(N)=O)C(=O)N[C@@H](CC(N)=O)C(=O)N1)C(=O)NCC(N)=O (H-GGGCYFQNCPKG-NH2; disulfide 4-9) | inactive
BrC(Br)C(Br)Br | inactive
O=C(/C=C/c1ccc(O)c(O)c1)O[C@@H](C(=O)O)[C@@H](OC(=O)/C=C/c1ccc(O)c(O)c1)C(=O)O | inactive
COc1cc2c(cc1OC)C(C(C(=O)N(CCc1ccc(OC)c(OC)c1OC)CCc1ccc(OC)c(OC)c1OC)c1ccccc1)=NCC2 (stereo not drawn) | inactive
Oc1ccc(CCNCCCCCCNCCc2ccccc2)cc1O | inactive
NCCCC(O)(P(=O)(O)O)P(=O)(O)O | inactive
Cc1ccccc1C(=O)Nc1ccc(C(=O)N2CCCC(O)c3cc(Cl)ccc32)c(C)c1 (stereo not drawn) | inactive
CCOC(=O)[C@H](CCc1ccccc1)N[C@@H](C)C(=O)N1Cc2cc(OC)c(OC)cc2C[C@H]1C(=O)O | inactive
CC(C)(O)CCC(C)(C)O | inactive
CC1CCCCN1CCCOC(=O)c1ccccc1 (stereo not drawn) | inactive
CN1CCCC(CC2c3ccccc3Sc3ccccc32)C1 (stereo not drawn) | inactive
O=S(=O)(O)c1cccc(S(=O)(=O)O)c1 | inactive
CC1(C)OC[C@@H](COC(=O)CCc2ccc(OC[C@@H](O)CNCCNC(=O)N3CCOCC3)cc2)O1 | inactive
CC(=O)c1ccc(C(C)=O)cc1 | inactive
Cc1ccc(S(=O)(=O)NC(=O)NC2CCCC2)cc1 | inactive
CO[C@H]1O[C@@H]2O[C@@]3(C)CC[C@H]4[C@H](C)CC[C@@H]([C@H]1C)[C@@]24OO3 | inactive
